Bioassay records from PubChem BioAssay.
Compounds with a hit are over-represented: about 4% of the library has one in this group of screens.
MITF TRPM1 inh – MITF TRPM1 promoter inhibition in SK-MEL-5 cells; SK-MEL-5 TRPM1 promoter luciferase, 24 h; inhibition, % at 12.5 µM; 0.83% of 330,000 active;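 active = mean inhibition across replicates of 60% or more, whatever share of single replicates reaches that level; inconclusive = some that reach 60%, reason not given; inactive = mean inhibition across replicates below 60%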
EWS-Fli inh – blocks EWS/Fli oncoprotein-driven transcription; A673 NR0B1-luciferase reporter, viability-normalised; inhibition, % at 12.6 µM; 0.67% of 350,000 active; AID 651661;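 active = mean inhibition of at least 50% after viability correction, with every replicate also passing that limit; inconclusive = mean reaches 50% but only one of two replicates passes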;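 also: firefly luciferase signal divided by Alamar Blue viability fluorescence both relative to DMSO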
Wnt bcat act – activators of Wnt/beta-catenin signaling. Wnt/beta-catenin reporter cell assay, activator, plate reader. activation, % at 9.35 µM. 1.2% of 300,000 active; in the data active = activation above about 30%, passing the limit was not always enough; inconclusive = no clear call, values can overlap the other calls;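 also: 0% = neutral control wells and 100% = positive control wells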
PAX8 inh HTS – PAX8 transcriptional activity inhibition; RMG-I TPO-luciferase reporter, SteadyGlo, 24 h; inhibition, % at 12.6 µM; 1.2% of 360,000 active;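 active = mean replicate inhibition at least 60% with every replicate also reaching 60%; inconclusive = only one of the two criteria is met; inactive = mean below 60% and not all replicates reaching 60%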;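 also: luciferase light reporting Pax8 driven TPO promoter activity; plate controls were median of neutral control wells for no effect and mitoxantrone controls for full effect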
esBAF inh – inhibitors of esBAF chromatin remodeling in mouse ES cells | Bmi1-luciferase knock-in reporter, 24 h; 100% = twice the neutral-well signal | reporter increase, % at 12.5 µM | 2% of 350,000 active; in the data active = activation above about 40%; inconclusive = no clear call, values can overlap the other calls;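 also: 0% = median of the plate's neutral control wells and 100% = double that signal; a rise in the Bmi1 reporter signal indicates esBAF inhibition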
MITF act – MITF TRPM1 promoter activation in melanoma cells | 0.75% of 300,000 active | SK-MEL-5 TRPM1-promoter luciferase, 24 h; % of positive control, neutral wells = 0 | activation, % at 12.5 µM | AID 588334;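 active = mean activation of at least 80% with every replicate also reaching 80%; inconclusive = mean reaches 80% but some replicate falls short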;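 also: 0% = neutral control wells and 100% = parthenolide positive control wells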
Numbers without * were called inactive; ? = inconclusive; / = not tested or not shown.

SMILES | MITF TRPM1 inh | EWS-Fli inh | Wnt bcat act | PAX8 inh HTS | esBAF inh | MITF act
C[C@H]1CCCCO[C@@H](CN(C)C(=O)Nc2ccccc2)[C@@H](C)CN([C@@H](C)CO)C(=O)c2cc(N(C)C)ccc2O1 | / | -4 | / | 25 | -4 | /
C[C@@H]1CCCCO[C@@H](CN(C)Cc2ccc(C(F)(F)F)cc2)[C@@H](C)CN([C@@H](C)CO)C(=O)c2cc(NC(=O)Nc3cccc4ccccc34)ccc2O1 | / | 10 | / | 7 | 4 | /
COc1ccc2c3c([nH]c2c1)[C@@H](CO)N(C(=O)Nc1ccc(F)cc1)CC31CCN(C(=O)c2ccccn2)CC1 | / | -1 | / | / | / | /
CN(Cc1cccs1)C(=O)c1ccc(S(=O)(=O)N2CCCCC2)cc1 | 1 | -4 | -3 | -8 | / | 0
C[C@H]1CN([C@@H](C)CO)C(=O)c2cc(C#CC3CC3)cnc2O[C@@H]1CN(C)S(C)(=O)=O | / | -8 | / | / | -7 | /
CCOc1ccc(NN=C(C(=O)OC)C(=O)OC)c([N+](=O)[O-])c1 | -9 | 6 | 4 | -2 | / | /
C[C@@H]1CCCCO[C@@H](CN(C)S(C)(=O)=O)[C@H](C)CN([C@H](C)CO)C(=O)c2cc(NC(=O)Cc3ccccc3)ccc2O1 | / | -6 | / | 5 | 4 | /
COC(=O)c1ccc(Cn2cc(/C=C\[N+](=O)[O-])c3ccccc32)o1 | 31 | 68* | 7 | 28 | 0 | /
O=C(COC(=O)/C=C/C(=O)OCC(=O)NC12CC3CC(CC(C3)C1)C2)NC12CC3CC(CC(C3)C1)C2 | 76* | / | -25 | 6 | 6 | -75
COc1ccc(-c2cn3cccnc3n2)cc1Br | -78 | -24 | 20 | -119 | / | 81*
Nc1nc2c(ccc3ccccc32)s1 | -32 | -54 | -1 | -39 | / | /
Cc1noc(C)c1NC(=O)Nc1ccc2c(c1)C(=O)N([C@H](C)CO)C[C@@H](C)[C@H](CN(C)C(=O)Nc1c(C)noc1C)OCCCC[C@@H](C)O2 | / | -3 | / | -25 | 0 | /
CCOc1ccc(OCCOc2ncnc3ccccc23)cc1 | -32 | / | / | / | 46* | 32
C[C@@H]1CCCCO[C@@H](CN(C)S(=O)(=O)c2ccc(F)cc2)[C@@H](C)CN([C@H](C)CO)C(=O)c2cc(NS(=O)(=O)c3ccc(Cl)cc3)ccc2O1 | / | 0 | / | 33 | -1 | /
COc1ccccc1N=c1oc2cc(O)ccc2cc1C(N)=O | 1 | / | 12 | -15 | 14 | 0
CN(C)S(=O)(=O)c1ccc(C(=O)NCCS(=O)(=O)N2CCN(c3ccc(F)cc3)CC2)cc1 | 7 | 8 | -4 | -1 | -1 | -8
COC(=O)c1cn(C[C@H](Cc2ccccc2)NC(=O)c2ccccc2)nn1 | / | -2 | / | -29 | / | /
COc1ccc2sc(NC(=O)CC(C)C)nc2c1 | -92 | / | 57* | -92 | 40 | ?
O=C(Nc1ccccc1F)c1ccc2ncsc2c1 | -64 | -98 | 17 | -131 | 57* | 64
COc1cccc(S(=O)(=O)N(C)C[C@@H]2OCc3ccccc3-c3c(n(C)c4ccccc34)C(=O)N([C@@H](C)CO)C[C@@H]2C)c1 | / | 7 | / | 82* | 4 | /
O=C(Cn1c2ccccc2c(=O)c2ccccc21)N/N=C/c1ccc(N2CCCC2)c([N+](=O)[O-])c1 | 89* | / | / | 8 | / | -88
C[C@H](CO)N1C[C@H](C)[C@@H](CN(C)Cc2ccc(-c3ccccc3)cc2)Oc2ccc(NS(=O)(=O)c3ccc(Cl)cc3)cc2CC1=O | / | 13 | / | 41 | 3 | /
C[C@H]1CN([C@@H](C)CO)S(=O)(=O)c2ccc(C3=CCCC3)cc2O[C@H]1CN(C)C(=O)c1ccccn1 | / | 1 | / | / | 6 | /
COc1ccc(-c2cn3cccc(C)c3n2)cc1F | -88 | -123 | 33* | -179 | / | 92*
COc1cc(-c2cc(-c3ccccc3)nc(SCC(=O)Nc3nccs3)c2C#N)cc(OC)c1OC | 6 | / | / | / | 8 | -5
SMILES | MITF TRPM1 inh | EWS-Fli inh | Wnt bcat act | PAX8 inh HTS | esBAF inh | MITF act
COc1ccc(/C=C2/CCC(CN3CCOCC3)C2=O)cc1 (stereo not drawn) | 99* | 57* | -5 | 5 | / | -99
O=C(Cc1ccccn1)N1CC(=O)N2[C@@H](CO)[C@@H](c3ccc(-c4ccc(F)cc4)cc3)[C@@H]2C1 | / | -5 | / | -2 | / | /
CCCN(CCC)S(=O)(=O)c1ccc(Cl)c([N+](=O)[O-])c1 | 17 | 54* | 0 | -5 | -1 | -19
C(=C/c1nccc2c1[nH]c1ccccc12)/c1ccc2c(c1)OCO2 | -25 | -8 | 9 | -22 | 76* | 21
Cc1nn(-c2ccccc2)c(C)c1/C=N/Nc1nc2ccccc2[nH]1 | -21 | 46 | 173* | 2 | -25 | 25
CCCC(=O)N1CCC2(CC1)CN(C(=O)CC)[C@H](CO)c1c2c2ccc(OC)cc2n1C | / | 5 | / | / | / | /
c1ccc(OCCOc2ncnc3sccc23)cc1 | -37 | / | 42* | -101 | / | 41
COc1ccc(Nc2nc(N)c3ccccc3n2)c(OC)c1 | -85 | -103 | 22 | -124 | -10 | 89*
C[C@@H]1CN([C@@H](C)CO)C(=O)c2cc(NC(=O)C3CCCCC3)ccc2O[C@@H](C)CCCCO[C@@H]1CN(C)C(=O)c1ccncc1 | / | -3 | / | -2 | 1 | /
COc1ccc(NC(=O)N(C)C[C@@H]2Oc3ccc(NC(=O)CCCCCC(=O)Nc4ccccc4N)cc3CC(=O)N([C@H](C)CO)C[C@@H]2C)cc1 | / | 3 | / | 11 | -1 | /
O=C(N/N=C/c1cc(Cl)ccc1O)c1ccncc1 | 62* | 16 | -4 | 66* | / | -62
COc1ccc(C(C(=O)NC2CCCCC2)N(C(=O)CCl)c2cccc(Cl)c2)cc1 (stereo not drawn) | 88* | 53* | 3 | 115* | / | -87
CC(C)Sc1nnc(-c2c[nH]c3ccccc23)n1C | / | -68 | 20 | -74 | 41* | /
O=C(Nc1cc2c(cc1C(=O)O)OCCCO2)c1ccc(C(F)(F)F)cc1 | -31 | -57 | 20 | -121 | 55* | 31
CC(=O)OC[C@]12CC[C@H]3[C@@](C)(CC[C@H]4C(C)(C)CCC[C@]34C)[C@@H]1CC(C1=CC(=O)OC1O)O2 (stereo partly drawn) | / | 56* | -3 | / | -86 | /
CC(=O)Nc1ccccc1NC(=O)c1ccc2c(c1)OCO2 | / | -2 | 2 | -6 | -7 | /
Cc1ccc(/C=C/C(=O)c2nc3ccccc3[nH]2)cc1 | -8 | / | 37* | -32 | 3 | 4
Cc1ccccc1C(=O)N/N=C/c1ccc([N+](=O)[O-])s1 | 94* | / | / | / | -62 | -93
O=C(NCCc1c[nH]c2ccccc12)c1ccc2nc[nH]c2c1 | -24 | -19 | 20 | -29 | 1 | 27
Cc1cc(C=C2C(=O)c3ccccc3C2=O)c(C)n1-c1ccc(C(=O)O)cc1 | 1 | 4 | -1 | -7 | 18 | -1
N#Cc1ccccc1OCC(=O)NC(=O)NCc1ccco1 | -111 | -76 | 19 | -134 | / | 116*
COc1ccc(CNc2ncccc2[N+](=O)[O-])cc1 | -36 | -55 | 8 | -81 | 54* | 41
Cc1ccc(C(=O)NC(=S)Nc2c(C)ccc3nsnc23)cc1 | 10 | / | / | / | / | -12
Cc1cccc(NC(=O)CSc2nnc(-c3ccccc3C)o2)c1 | -83 | / | / | / | 44* | 80
CC(C)(C)OC(=O)NCCCC[C@H](NC(=O)c1[nH]cnc1C(=O)N[C@@H](Cc1ccccc1)C(=O)OC(C)(C)C)C(=O)OC(C)(C)C | 42 | 35 | -5 | 104* | -4 | -39
COc1ccc(NC(=O)Nc2ccc3c(c2)C(=O)N([C@H](C)CO)C[C@H](C)[C@H](CN(C)Cc2ccc(C(F)(F)F)cc2)OCCCC[C@@H](C)O3)cc1 | / | -1 | / | 50 | -4 | /
C[C@H]1CN([C@@H](C)CO)C(=O)c2cccc(NC(=O)Nc3ccc(F)cc3)c2O[C@H]1CN(C)CC1CC1 | / | 18 | / | -18 | / | /
CC(=O)Nc1ncc(N=Nc2cccc(C(F)(F)F)c2)s1 | -24 | -74 | 5 | 32 | 26 | 30
